Screening data as filed in PubChem.
Hits are enriched below; roughly 2.6% of the tested compounds scored in any of these assays.
Granule exo inh = lytic granule exocytosis inhibition. TALL-104 LAMP-1 surface exposure, flow cytometry; cells stimulated with thapsigargin and PMA. inhibition, % at 10 µM. 360,000 compounds, 0.66% hits;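 active = inhibition above about 55%, limit read from the data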
ABHD5 PLIN5 PPI = blocks binding of human ABHD5 to perilipin-5 | AID 602281 | 360,000 compounds, 0.78% hits | Q00G26+Q8WTS1 | inhibition, % at 4 µM | Split G. princeps luciferase complementation, luminescence, 4 h;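 active = inhibition above the mean inhibition across every tested compound plus 3 SD, cut at about 22% in these data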;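 note: 0% = DMSO only wells and the 100% control is not disclosed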
NOD2 RIPK2 PPI = blocks binding of human NOD2 to RIPK2; CHO BLA complementation NOD2-RIPK2, CCF4 ratio; inhibition, % at 4.98 µM; 360,000 compounds, 0.38% hits; AID 624267; in the data active = inhibition above about 21%;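 note: 0% = vehicle only and 100% = reference blocker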
Target sequence (O43353 whole entry, looked up): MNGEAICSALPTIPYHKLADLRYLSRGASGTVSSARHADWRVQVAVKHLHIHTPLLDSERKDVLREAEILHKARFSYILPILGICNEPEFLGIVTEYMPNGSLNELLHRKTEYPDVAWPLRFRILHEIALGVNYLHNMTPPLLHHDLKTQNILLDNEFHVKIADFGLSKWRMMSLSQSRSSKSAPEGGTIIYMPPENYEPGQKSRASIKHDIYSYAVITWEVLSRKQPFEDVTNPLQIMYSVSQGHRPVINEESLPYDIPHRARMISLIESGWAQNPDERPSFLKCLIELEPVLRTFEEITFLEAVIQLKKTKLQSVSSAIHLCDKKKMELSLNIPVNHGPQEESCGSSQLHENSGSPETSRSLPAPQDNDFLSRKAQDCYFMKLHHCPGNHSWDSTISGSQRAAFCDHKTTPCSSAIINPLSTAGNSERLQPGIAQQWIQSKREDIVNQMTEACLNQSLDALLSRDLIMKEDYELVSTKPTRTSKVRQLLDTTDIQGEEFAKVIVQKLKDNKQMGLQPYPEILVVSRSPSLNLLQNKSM
TLR9-MyD88 block = blocks human TLR9 binding to MyD88; Q9NR96+Q99836; CHO BLA complementation TLR9-MyD88, CCF4 FRET ratio; inhibition, % at 4.98 µM; 340,000 compounds, 0.21% hits;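 active = inhibition above the mean over all tested compounds plus 3 SD, cut at about 21% in these data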;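 note: 0% = DMSO only wells and 100% = clavulanate BLA inhibitor control wells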
TLR4 MyD88 comp = inhibitors of human TLR4-MyD88 binding; O00206+Q99836; AID 861; inhibition, % at 8.4 µM; 200,000 compounds, 0.18% hits; HeLa CL3-4 TLR4/MyD88 BLA complementation, FRET ratio; in the data active = inhibition above about 25%;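 note: 0% = vehicle and 100% = reference inhibitor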
PRMT1 inh = PRMT1 (human) inhibition, primary screen; AID 652257; recombinant PRMT1, activity-based probe fluorescence polarization; 370,000 compounds, 1.3% hits; Q99873; inhibition, % at 2.79 µM;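 active = inhibition above about 21% made by adding two undisclosed values, limit read from the data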
Granule exo CP1 = lytic granule exocytosis inhibition. shares compounds with Granule exo inh. TALL-104 cells, LAMP-1 externalization, flow cytometry; stimulated with PMA plus thapsigargin. inhibition, % at 10 µM. 1,500 compounds, 11% hits. AID 651954; in the data active = inhibition above about 60%;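 note: 0% = stimulated vehicle wells and 100% = unstimulated wells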
Active calls of the source: *.

Screening COc1cc2c(cc1OC)C(c1ccc(-c3ccc(Cl)c(Cl)c3)o1)=NCC2 returned Granule exo inh 94*, ABHD5 PLIN5 PPI 1, NOD2 RIPK2 PPI 5, TLR9-MyD88 block 5, TLR4 MyD88 comp 7, PRMT1 inh 9 and Granule exo CP1 91*.
Screening CS(=O)(=O)c1cnc(-c2ccccc2)nc1Sc1ccc(F)cc1 returned Granule exo inh -8, ABHD5 PLIN5 PPI -2, NOD2 RIPK2 PPI -5, TLR9-MyD88 block -13 and PRMT1 inh -2.
`COc1ccc(C2CC(=O)Oc3c(C(CCN4CCCC(C)C4)c4ccc(N(C)C)cc4)c(OC)cc(OC)c32)cc1` (stereo not given) gave Granule exo inh 72*, ABHD5 PLIN5 PPI 5, NOD2 RIPK2 PPI -11, TLR9-MyD88 block 1, PRMT1 inh 0 and Granule exo CP1 -2.
`COC(=O)CCC/C=C1/SCC(NC(=O)c2ccccc2)C1O` (stereo not given) gave Granule exo inh -2, ABHD5 PLIN5 PPI -5, NOD2 RIPK2 PPI -6, TLR9-MyD88 block -2, TLR4 MyD88 comp 2 and PRMT1 inh 10.
`COc1ccc(/C=C/c2onc(C)c2S(=O)(=O)N2CCC(C(=O)N3CCC(C)CC3)CC2)cc1` gave Granule exo inh 76*, ABHD5 PLIN5 PPI 5, NOD2 RIPK2 PPI -6, TLR9-MyD88 block -10, PRMT1 inh -1 and Granule exo CP1 -14.
Screening CCn1c(=O)c([N+](=O)[O-])c(NCCN(C)C)c2ccccc21 returned Granule exo inh 1, ABHD5 PLIN5 PPI 4, NOD2 RIPK2 PPI -7, TLR9-MyD88 block -2, TLR4 MyD88 comp 3 and PRMT1 inh -2.
`O=C(OCc1nc2ccccc2s1)c1ccc(Br)o1` gave Granule exo inh 1, ABHD5 PLIN5 PPI -1, NOD2 RIPK2 PPI -3, TLR9-MyD88 block -1, TLR4 MyD88 comp -8 and PRMT1 inh 4.
`Cc1nc(-c2ccc(Cl)cc2)sc1C1(C)CC(c2ccc(Cl)cc2)=NO1` (stereo not given) gave Granule exo inh 8, ABHD5 PLIN5 PPI 2, NOD2 RIPK2 PPI 1, TLR9-MyD88 block -4 and PRMT1 inh 0.
For CCCC/C=C1/C(c2ccccc2)N(Cc2ccc(OC)cc2OC)C2=NC(c3ccccc3)CC(=O)N21 (stereo not given) the results were PRMT1 inh 1.
CCOc1ccc(OCC(O)CNC2CCN(Cc3ccccc3)CC2)cc1 (stereo not given) was read as Granule exo inh 3, ABHD5 PLIN5 PPI 4, NOD2 RIPK2 PPI 2, TLR9-MyD88 block 4, TLR4 MyD88 comp 5 and PRMT1 inh -4.
For Cc1ccc(Nc2nc(NCCO)c3ccccc3n2)cc1C the results were Granule exo inh 58*, ABHD5 PLIN5 PPI 9, NOD2 RIPK2 PPI 16, TLR9-MyD88 block -4, PRMT1 inh -4 and Granule exo CP1 -2.
`CC(C)(c1ccccc1)c1ccc(OCC(O)CNC2CCN(Cc3ccccc3)CC2)cc1` (stereo not given) gave Granule exo inh 62*, ABHD5 PLIN5 PPI 4, NOD2 RIPK2 PPI 14, TLR9-MyD88 block 11, TLR4 MyD88 comp -1, PRMT1 inh -2 and Granule exo CP1 85*.
CSC1=C(C#N)C2(CCCCC2)C(C(=O)Nc2ccccc2)=C(C)N1 was read as Granule exo inh -4, ABHD5 PLIN5 PPI -3, NOD2 RIPK2 PPI -8, TLR9-MyD88 block -2 and PRMT1 inh 7.
Screening Nc1cc([N+](=O)[O-])cc2oc(-c3ccccc3)cc12 returned Granule exo inh -12, ABHD5 PLIN5 PPI 5, NOD2 RIPK2 PPI 7, TLR9-MyD88 block 0 and PRMT1 inh 8.
For CN1CCN(CC(O)COC(c2ccc(Cl)cc2)c2ccc(Cl)cc2)CC1 (stereo not given) the results were Granule exo inh 57*, ABHD5 PLIN5 PPI 16, NOD2 RIPK2 PPI -21, TLR9-MyD88 block 6, PRMT1 inh 11 and Granule exo CP1 17.
`S=c1[nH]nc(-c2ccco2)n1/N=C/c1ccccc1Cl` gave Granule exo inh -8, ABHD5 PLIN5 PPI -1, NOD2 RIPK2 PPI -2, TLR9-MyD88 block -1, TLR4 MyD88 comp -8 and PRMT1 inh 8.
CCN(CC)S(=O)(=O)c1cc(NC(=O)C2CC(=O)N(Cc3ccccc3)C2)ccc1Cl (stereo not given) was read as Granule exo inh -3, ABHD5 PLIN5 PPI -4, NOD2 RIPK2 PPI 1, TLR9-MyD88 block -2 and PRMT1 inh 2.
For CC(C)C(=O)c1cc2c(cc1NC(=O)c1cccs1)OCCO2 the results were Granule exo inh 75*, ABHD5 PLIN5 PPI -2, NOD2 RIPK2 PPI 2, TLR9-MyD88 block -15, TLR4 MyD88 comp -5, PRMT1 inh 2 and Granule exo CP1 -11.
Screening O=C1Nc2ccccc2C12Nc1ccccc1-c1nc3ccccc3n12 (stereo not given) returned Granule exo inh 56*, ABHD5 PLIN5 PPI -1, NOD2 RIPK2 PPI 6, TLR9-MyD88 block -2, TLR4 MyD88 comp 10, PRMT1 inh 4 and Granule exo CP1 -3.
CCOc1ccc(NC(=O)Cn2c(=O)n(CCCC(=O)NC3CCN(Cc4ccccc4)CC3)c(=O)c3ccccc32)cc1 was read as Granule exo inh 61*, ABHD5 PLIN5 PPI 4, NOD2 RIPK2 PPI 2, TLR9-MyD88 block -2, PRMT1 inh 0 and Granule exo CP1 -10.
For c1ccc(Sc2ccncc2)cc1 the results were Granule exo inh 1, ABHD5 PLIN5 PPI -1, NOD2 RIPK2 PPI -1, TLR9-MyD88 block -6 and PRMT1 inh -3.
`CCCN1CCC(NCc2cn(C)nc2-c2ccc(Oc3ccccc3)cc2)CC1` gave Granule exo inh 77*, ABHD5 PLIN5 PPI 10, NOD2 RIPK2 PPI 0, TLR9-MyD88 block -1, PRMT1 inh -3 and Granule exo CP1 17.
Screening COc1ccccc1CCn1cnc(-c2ccc(Cl)cc2)c1CC(C)C returned PRMT1 inh 2.
Screening CC(=O)c1cc(-c2csc(C=O)c2)c(=O)n2c1CCC2 returned PRMT1 inh -1.
`COc1ccc(-c2ccc(CCC(=O)O)n2-c2ccccc2OC)cc1` gave Granule exo inh 67*, ABHD5 PLIN5 PPI 3, NOD2 RIPK2 PPI 11, TLR9-MyD88 block -10, PRMT1 inh 1 and Granule exo CP1 -4.
C=CCN1C(=O)c2n[nH]c(COC)c2C1c1cccc(C(F)(F)F)c1 (stereo not given) was read as PRMT1 inh -4.
COCCNC(=O)C1CCCN(Cc2ccc(C(C)C)cc2)CC1 (stereo not given) was read as Granule exo inh 68*, ABHD5 PLIN5 PPI -2, NOD2 RIPK2 PPI -9, PRMT1 inh -1 and Granule exo CP1 -4.
COc1ccc(CN(C)CC2CCCN(CCc3ccc(F)cc3)C2)cc1OC (stereo not given) was read as Granule exo inh 60*, ABHD5 PLIN5 PPI 0, NOD2 RIPK2 PPI 0, TLR9-MyD88 block 3, PRMT1 inh 3 and Granule exo CP1 -14.
